From PubChem BioAssay (NCATS)
Results filed as inconclusive are left out. A number with no mark means an inactive call. The source made the active and inactive calls. Calls follow the shape of the full dose curve.

Assay: Validation screen for inhibitors of Lassa infection (AID 463096)
Settings: Lassa virus infection, cell-based; series mostly up to 46.1 µM; activity change, negative = inhibition: at the top concentration
% is scaled to controls: 0 for no effect and ±100 for the full control effect.

**Q.** For OCCN1CCN(CCCN2c3ccccc3C=Cc3ccccc32)CC1, which Potency is on record?
**A.** inactive

**Q.** Which “activity change, negative = inhibition” value does the source give for C=CCc1ccccc1OCC(O)CNC(C)C (stereo unspecified) here?
**A.** 14.9%

**Q.** With c1cnc(N2CCN(Cc3ccc4c(c3)OCO4)CC2)nc1 as the compound, how does the “activity change, negative = inhibition” value read?
**A.** 41.6%

**Q.** With CCCN(CCC)C(=O)C(CCC(=O)O)NC(=O)c1ccccc1 (stereo unspecified) as the compound, how does the “activity change, negative = inhibition” value read?
**A.** 0.851%

**Q.** With OCc1cc(C(O)CNCCCCCCOCCCCc2ccccc2)ccc1O (stereo unspecified) as the compound, how does the “activity change, negative = inhibition” value read?
**A.** -44.5%

**Q.** Which “activity change, negative = inhibition” value does the source give for CC(C)COCC(CN(Cc1ccccc1)c1ccccc1)N1CCCC1 (stereo unspecified) here?
**A.** 10.2%

**Q.** For Nc1c2c(nc3ccccc13)CCCC2, which “activity change, negative = inhibition” value is on record?
**A.** 10.4%

**Q.** With CNC[C@H](O)c1ccc(O)c(O)c1 as the compound, how does the “activity change, negative = inhibition” value read?
**A.** -10.8%

**Q.** For COC(=O)[C@@H](N)Cc1ccc(O)c(O)c1, which “activity change, negative = inhibition” value is on record?
**A.** 8.42%

**Q.** With Clc1ccc(Cn2c(CN3CCCC3)nc3ccccc32)cc1 as the compound, how does the “activity change, negative = inhibition” value read?
**A.** -22.1%

**Q.** For COc1ccc(CCN(C)CCCC(C#N)(c2cc(OC)c(OC)c(OC)c2)C(C)C)cc1OC (stereo unspecified), which “activity change, negative = inhibition” value is on record?
**A.** -4.33%

**Q.** With Cc1ccc(N(CC2=NCCN2)c2cccc(O)c2)cc1 as the compound, how does the “activity change, negative = inhibition” value read?
**A.** -20.3%

**Q.** With NC(N)=NC(=O)c1nc(Cl)c(N)nc1N as the compound, how does the “activity change, negative = inhibition” value read?
**A.** -1.72%

**Q.** For COc1ccccc1N1CCN(CC(O)COc2cccc3ccccc23)CC1 (stereo unspecified), which “activity change, negative = inhibition” value is on record?
**A.** -37.9%

**Q.** With CC(C(O)c1ccc(O)cc1)N1CCC(Cc2ccccc2)CC1 (stereo unspecified) as the compound, how does the “activity change, negative = inhibition” value read?
**A.** -45.1%

**Q.** For CN(C(=O)CCCOc1ccc2[nH]c(=O)ccc2c1)C1CCCCC1, which “activity change, negative = inhibition” value is on record?
**A.** -5.92%
